Experimental data published in ChEMBL document CHEMBL2218924, “A broad activity screen in support of a chemogenomic map for kinase signalling research and drug discovery” (Biochem J, 2013).

What was measured:
[1] = target: Serine/threonine-protein kinase MRCK alpha (Homo sapiens) (UniProt Q5VT25); conditions: at 1 µM
[2] = target: Serine/threonine-protein kinase MRCK alpha (Homo sapiens) (UniProt Q5VT25); conditions: at 10 µM
[3] = target: Ribosomal protein S6 kinase alpha-5 (Homo sapiens) (UniProt O75582); conditions: at 1 µM
[4] = target: Ribosomal protein S6 kinase alpha-5 (Homo sapiens) (UniProt O75582); conditions: at 10 µM
[5] = target: Myosin light chain kinase, smooth muscle (Homo sapiens) (UniProt Q15746); conditions: at 1 µM
Sequence of Myosin light chain kinase, smooth muscle (Homo sapiens) (Q15746 whole entry): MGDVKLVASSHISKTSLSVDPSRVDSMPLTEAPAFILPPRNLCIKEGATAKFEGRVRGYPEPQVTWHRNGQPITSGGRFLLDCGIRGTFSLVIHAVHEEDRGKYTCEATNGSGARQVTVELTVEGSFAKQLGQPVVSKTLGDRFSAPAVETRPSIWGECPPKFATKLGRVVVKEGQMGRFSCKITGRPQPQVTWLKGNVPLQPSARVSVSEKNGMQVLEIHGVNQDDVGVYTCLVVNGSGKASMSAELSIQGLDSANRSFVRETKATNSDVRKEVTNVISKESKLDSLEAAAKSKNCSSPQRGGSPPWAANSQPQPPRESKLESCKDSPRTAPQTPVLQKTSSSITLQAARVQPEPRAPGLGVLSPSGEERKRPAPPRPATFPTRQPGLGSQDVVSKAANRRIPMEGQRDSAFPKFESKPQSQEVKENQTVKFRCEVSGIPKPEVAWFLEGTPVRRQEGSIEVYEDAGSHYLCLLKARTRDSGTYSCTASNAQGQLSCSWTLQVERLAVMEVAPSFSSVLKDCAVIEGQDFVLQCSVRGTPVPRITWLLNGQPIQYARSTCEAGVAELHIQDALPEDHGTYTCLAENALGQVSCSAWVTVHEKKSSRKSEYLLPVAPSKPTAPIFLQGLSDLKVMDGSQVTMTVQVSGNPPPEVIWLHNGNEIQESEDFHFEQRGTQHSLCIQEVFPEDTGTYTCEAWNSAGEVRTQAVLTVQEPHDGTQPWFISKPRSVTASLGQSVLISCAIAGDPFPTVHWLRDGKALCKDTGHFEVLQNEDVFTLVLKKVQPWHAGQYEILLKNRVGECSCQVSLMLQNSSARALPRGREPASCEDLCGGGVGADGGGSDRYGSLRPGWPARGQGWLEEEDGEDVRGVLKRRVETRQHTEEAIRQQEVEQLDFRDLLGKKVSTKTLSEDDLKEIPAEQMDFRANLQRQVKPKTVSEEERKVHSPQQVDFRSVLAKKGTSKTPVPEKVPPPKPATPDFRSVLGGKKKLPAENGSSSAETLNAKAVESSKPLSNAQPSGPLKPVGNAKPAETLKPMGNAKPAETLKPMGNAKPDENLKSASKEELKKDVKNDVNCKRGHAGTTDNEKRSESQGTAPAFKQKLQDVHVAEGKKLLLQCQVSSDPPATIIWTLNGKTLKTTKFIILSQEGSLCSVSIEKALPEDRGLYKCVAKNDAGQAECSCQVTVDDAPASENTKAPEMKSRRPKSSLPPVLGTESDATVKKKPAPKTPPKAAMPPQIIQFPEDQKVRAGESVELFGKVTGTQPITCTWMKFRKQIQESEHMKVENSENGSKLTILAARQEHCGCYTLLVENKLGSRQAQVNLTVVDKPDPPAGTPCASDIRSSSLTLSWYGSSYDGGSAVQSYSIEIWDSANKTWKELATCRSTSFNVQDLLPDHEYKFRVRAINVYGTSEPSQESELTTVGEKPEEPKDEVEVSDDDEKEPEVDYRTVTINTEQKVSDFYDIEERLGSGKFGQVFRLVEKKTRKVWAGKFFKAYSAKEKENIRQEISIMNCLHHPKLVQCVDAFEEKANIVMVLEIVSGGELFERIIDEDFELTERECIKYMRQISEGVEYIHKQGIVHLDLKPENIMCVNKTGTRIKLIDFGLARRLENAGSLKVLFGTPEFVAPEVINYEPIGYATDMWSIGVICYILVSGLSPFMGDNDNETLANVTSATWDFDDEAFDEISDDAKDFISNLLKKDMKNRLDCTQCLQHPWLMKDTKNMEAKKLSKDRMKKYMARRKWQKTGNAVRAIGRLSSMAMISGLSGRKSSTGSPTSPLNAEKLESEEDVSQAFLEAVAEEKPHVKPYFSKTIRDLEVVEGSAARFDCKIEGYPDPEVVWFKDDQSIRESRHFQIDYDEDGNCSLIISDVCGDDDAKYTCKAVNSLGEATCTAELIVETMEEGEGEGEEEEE

[6] = target: Myosin light chain kinase, smooth muscle (Homo sapiens) (UniProt Q15746); conditions: at 10 µM
[7] = target: Mitogen-activated protein kinase kinase kinase 9 (Homo sapiens) (UniProt P80192); conditions: at 1 µM
Sequence of Mitogen-activated protein kinase kinase kinase 9 (Homo sapiens) (P80192 whole entry, looked up): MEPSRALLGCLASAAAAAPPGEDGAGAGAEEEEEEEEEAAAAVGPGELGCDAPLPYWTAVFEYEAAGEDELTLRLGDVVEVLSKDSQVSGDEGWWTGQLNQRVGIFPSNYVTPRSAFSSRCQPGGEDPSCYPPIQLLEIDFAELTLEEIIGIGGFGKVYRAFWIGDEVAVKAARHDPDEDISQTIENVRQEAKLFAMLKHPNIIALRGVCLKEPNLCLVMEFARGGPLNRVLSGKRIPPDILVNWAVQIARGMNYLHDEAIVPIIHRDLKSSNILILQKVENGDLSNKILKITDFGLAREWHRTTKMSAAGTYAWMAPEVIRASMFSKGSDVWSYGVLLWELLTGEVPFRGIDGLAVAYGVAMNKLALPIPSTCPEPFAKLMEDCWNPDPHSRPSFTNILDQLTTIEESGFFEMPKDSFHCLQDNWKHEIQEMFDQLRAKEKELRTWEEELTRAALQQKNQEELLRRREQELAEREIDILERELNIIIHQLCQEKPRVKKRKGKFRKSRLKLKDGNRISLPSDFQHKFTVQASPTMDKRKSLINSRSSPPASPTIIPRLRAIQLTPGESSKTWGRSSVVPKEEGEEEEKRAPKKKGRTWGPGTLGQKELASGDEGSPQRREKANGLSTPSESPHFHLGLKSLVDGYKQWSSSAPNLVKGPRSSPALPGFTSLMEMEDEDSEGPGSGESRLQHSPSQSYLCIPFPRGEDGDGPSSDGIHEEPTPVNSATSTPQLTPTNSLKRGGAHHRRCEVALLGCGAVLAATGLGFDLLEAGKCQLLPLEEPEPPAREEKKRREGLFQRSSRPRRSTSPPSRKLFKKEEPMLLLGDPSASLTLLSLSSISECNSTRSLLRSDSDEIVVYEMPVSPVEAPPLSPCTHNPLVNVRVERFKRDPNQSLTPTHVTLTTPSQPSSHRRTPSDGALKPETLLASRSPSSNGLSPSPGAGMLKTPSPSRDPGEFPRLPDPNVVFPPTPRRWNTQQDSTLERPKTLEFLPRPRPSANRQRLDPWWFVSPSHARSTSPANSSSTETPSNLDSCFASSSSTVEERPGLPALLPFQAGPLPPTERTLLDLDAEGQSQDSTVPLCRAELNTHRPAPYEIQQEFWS

[8] = target: Mitogen-activated protein kinase kinase kinase 9 (Homo sapiens) (UniProt P80192); conditions: at 10 µM
[9] = target: Serine/threonine-protein kinase MRCK beta (Homo sapiens) (UniProt Q9Y5S2); conditions: at 1 µM
[10] = target: Serine/threonine-protein kinase MRCK beta (Homo sapiens) (UniProt Q9Y5S2); conditions: at 10 µM

Sequence of Serine/threonine-protein kinase MRCK alpha (Homo sapiens) (Q5VT25 whole entry): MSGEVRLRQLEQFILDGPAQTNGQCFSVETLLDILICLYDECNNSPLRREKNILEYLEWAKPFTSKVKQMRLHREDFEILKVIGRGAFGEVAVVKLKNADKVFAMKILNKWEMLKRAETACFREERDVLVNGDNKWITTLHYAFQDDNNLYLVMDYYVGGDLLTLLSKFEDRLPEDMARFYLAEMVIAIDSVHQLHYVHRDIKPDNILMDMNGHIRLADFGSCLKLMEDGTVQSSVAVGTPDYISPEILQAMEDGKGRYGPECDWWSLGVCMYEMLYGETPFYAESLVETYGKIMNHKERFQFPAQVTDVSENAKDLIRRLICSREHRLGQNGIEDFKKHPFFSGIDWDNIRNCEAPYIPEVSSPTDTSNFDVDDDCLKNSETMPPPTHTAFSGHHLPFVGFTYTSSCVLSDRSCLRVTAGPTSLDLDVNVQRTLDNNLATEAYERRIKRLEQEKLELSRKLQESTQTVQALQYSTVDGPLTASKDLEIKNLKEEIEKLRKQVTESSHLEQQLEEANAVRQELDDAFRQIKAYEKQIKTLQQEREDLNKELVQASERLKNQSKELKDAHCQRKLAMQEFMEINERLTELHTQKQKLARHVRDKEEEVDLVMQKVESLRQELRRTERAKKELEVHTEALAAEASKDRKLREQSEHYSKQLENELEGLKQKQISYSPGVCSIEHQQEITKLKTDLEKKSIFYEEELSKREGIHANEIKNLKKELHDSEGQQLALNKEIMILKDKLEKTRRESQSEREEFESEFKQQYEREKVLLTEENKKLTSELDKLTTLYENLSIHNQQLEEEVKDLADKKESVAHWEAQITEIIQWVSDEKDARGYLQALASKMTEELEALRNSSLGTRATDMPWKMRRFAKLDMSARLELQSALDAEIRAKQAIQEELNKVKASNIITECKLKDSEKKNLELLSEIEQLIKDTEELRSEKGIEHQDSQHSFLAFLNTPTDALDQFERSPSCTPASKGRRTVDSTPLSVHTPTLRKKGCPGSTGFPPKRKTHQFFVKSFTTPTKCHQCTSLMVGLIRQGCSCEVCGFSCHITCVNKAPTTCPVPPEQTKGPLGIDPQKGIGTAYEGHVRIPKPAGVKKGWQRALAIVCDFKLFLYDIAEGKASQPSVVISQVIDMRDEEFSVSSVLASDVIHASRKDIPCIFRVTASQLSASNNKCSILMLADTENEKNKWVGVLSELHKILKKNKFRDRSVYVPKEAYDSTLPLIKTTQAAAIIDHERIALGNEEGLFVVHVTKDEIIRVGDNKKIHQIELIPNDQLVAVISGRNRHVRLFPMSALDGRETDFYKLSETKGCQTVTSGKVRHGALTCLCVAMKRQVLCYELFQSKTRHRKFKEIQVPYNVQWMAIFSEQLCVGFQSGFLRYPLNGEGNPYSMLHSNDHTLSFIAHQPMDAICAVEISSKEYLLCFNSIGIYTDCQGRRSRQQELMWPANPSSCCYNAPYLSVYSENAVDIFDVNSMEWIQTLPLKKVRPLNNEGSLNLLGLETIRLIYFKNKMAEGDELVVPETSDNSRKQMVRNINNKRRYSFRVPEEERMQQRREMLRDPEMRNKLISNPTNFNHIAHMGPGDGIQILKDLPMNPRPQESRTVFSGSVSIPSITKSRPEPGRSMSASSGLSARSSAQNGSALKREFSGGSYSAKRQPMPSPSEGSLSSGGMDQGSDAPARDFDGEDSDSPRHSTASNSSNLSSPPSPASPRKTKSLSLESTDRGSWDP

Compound	residual activity [1] [%]	residual activity [2] [%]	residual activity [3] [%]	residual activity [4] [%]	residual activity [5] [%]	residual activity [6] [%]	residual activity [7] [%]	residual activity [8] [%]	residual activity [9] [%]	residual activity [10] [%]
CCc1nc(-c2ccc(OC)cc2)[nH]c1-c1ccncc1	115	114	108	112	–	–	–	–	–	–
COC(=O)[C@@]1(O)C[C@H]2O[C@]1(C)n1c3ccccc3c3c4c(c5c6ccccc6n2c5c31)C(=O)NC4	71	23	5	0	1	2	1	0	33	5
c1cc(-c2cnn3cc(-c4ccc(OCCN5CCCCC5)cc4)cnc23)ccn1	121	118	121	60	–	71	78	17	106	–
CC(C)[C@H](CO)Nc1nc(Nc2cccc(Cl)c2)c2ncn(C(C)C)c2n1	–	–	–	–	–	46	10	1	98	88
CN[C@@H]1C[C@H]2O[C@@](C)([C@@H]1OC)n1c3ccccc3c3c4c(c5c6ccccc6n2c5c31)C(=O)NC4	–	–	–	–	0	1	0	1	–	–
COc1cc(OC)c(/C=C2\C(=O)Nc3ccccc32)c(OC)c1	–	–	–	–	88	77	92	65	83	84
O=C1NC(=O)c2c1c1c3ccccc3n3c1c1c2c2ccccc2n1C1CCC3O1	–	–	41	33	90	65	1	2	–	–
O=C1Nc2ccc3ncsc3c2/C1=C/c1c[nH]cn1	104	90	43	7	25	11	9	2	75	49
C[S+]([O-])c1ccc(-c2nc(-c3ccc(F)cc3)c(-c3ccncc3)[nH]2)cc1 (stereo not given)	106	119	97	98	118	89	101	–	113	110
O=C1c2ccccc2-c2nc3nnnn3nc21	107	100	145	–	79	104	103	102	116	–
COc1ccc2c(c[n+](C)c3c4cc5c(cc4ccc23)OCO5)c1OC	85	84	–	–	78	–	–	81	90	81
COc1ccc2c(c1)/C(=C/c1cnc[nH]1)C(=O)N2	129	100	–	–	–	–	25	4	–	–
O=[N+]([O-])/C=C/c1ccc2c(c1)OCO2	106	100	125	110	89	82	100	111	83	89
COc1cc2ncnc(Nc3ccc(OCc4ccccc4)cc3)c2cc1OC	121	117	–	–	84	90	81	56	95	95
CCn1cnc2c(Nc3cccc(Cl)c3)nc(N[C@@H]3CCCC[C@@H]3N)nc21	–	–	–	–	94	46	16	2	94	78
O=c1[nH]c2ccccc2n1C1CCN(Cc2ccc(-c3nc4cc5[nH]cnc5cc4nc3-c3ccccc3)cc2)CC1	122	128	132	106	76	4	98	100	96	82
CC(C)(C)c1cc(C=C(C#N)C#N)cc(Br)c1O	108	–	122	97	–	–	104	97	115	–
